Screening data as filed in PubChem BioAssay.
TDP1 cell CPT – qHTS for Inhibitors of human tyrosyl-DNA phosphodiesterase 1 (TDP1): qHTS in cells in presence of CPT; actives 12% (n = 420,000); Potency, µM (highest dose often 46.2 µM), without a hit: at the top dose activity change, negative = growth inhibition, usual class: inhibitors; chicken DT40 Tdp1-/-;hTDP1 cells + 20 nM CPT, ATP luminescence, 48 h; also: potency is read from the fitted curve at half-maximal effect; % is scaled to controls: 0 for no effect and ±100 for the full control effect; nearly all actives have a fitted effect of over 55% in size
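Chicken DT40 Tdp1-/- cells complemented with human TDP1, 400 cells/well, exposed to compounds plus 20 nM camptothecin for at least 48 h at 37 C; viability read as ATP content by CellTiter-Glo luminescence.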
HepG2 tox – qHTS for Inhibitors of TGF-b: Cytotox Counterscreen. HepG2 CAGA-GFP viability, ATP luminescence, 18 h. Potency, µM (doses to about 46.1 µM), for the others: at the highest dose activity change, negative = cytotoxicity, usual class: cytotoxic. actives 0.76% (n = 410,000); also: potency is read from the fitted curve at half-maximal effect
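CellTiter-Glo luminescence gave cytotoxicity after 18 hours at 37 degrees C. The cells were HepG2 CAGA-GFP in 1% FBS DMEM, stimulated with 500 pg/mL TGF-beta after compound addition. %Activity was normalised to no-cell wells (complete cell-killing) and DMSO (no toxicity), and curves were fitted and classified.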
TDP1 block – qHTS Assay for Inhibitors of Tyrosyl-DNA Phosphodiesterase (TDP1); Tyrosyl-DNA phosphodiesterase 1 (Homo sapiens), Q9NUW8; recombinant TDP1, AlphaScreen DNA substrate cleavage; Potency, µM (highest dose often 130 µM), for the others: top-dose activity change, negative = inhibition, most hits filed as inhibitors; actives 0.28% (n = 350,000); also: potency is read from the fitted curve at half-maximal effect; % is scaled to controls: 0 for no effect and ±100 for the full control effect; nearly all actives have a fitted effect of over 40% in size
Target sequence (Q9NUW8 whole entry, looked up): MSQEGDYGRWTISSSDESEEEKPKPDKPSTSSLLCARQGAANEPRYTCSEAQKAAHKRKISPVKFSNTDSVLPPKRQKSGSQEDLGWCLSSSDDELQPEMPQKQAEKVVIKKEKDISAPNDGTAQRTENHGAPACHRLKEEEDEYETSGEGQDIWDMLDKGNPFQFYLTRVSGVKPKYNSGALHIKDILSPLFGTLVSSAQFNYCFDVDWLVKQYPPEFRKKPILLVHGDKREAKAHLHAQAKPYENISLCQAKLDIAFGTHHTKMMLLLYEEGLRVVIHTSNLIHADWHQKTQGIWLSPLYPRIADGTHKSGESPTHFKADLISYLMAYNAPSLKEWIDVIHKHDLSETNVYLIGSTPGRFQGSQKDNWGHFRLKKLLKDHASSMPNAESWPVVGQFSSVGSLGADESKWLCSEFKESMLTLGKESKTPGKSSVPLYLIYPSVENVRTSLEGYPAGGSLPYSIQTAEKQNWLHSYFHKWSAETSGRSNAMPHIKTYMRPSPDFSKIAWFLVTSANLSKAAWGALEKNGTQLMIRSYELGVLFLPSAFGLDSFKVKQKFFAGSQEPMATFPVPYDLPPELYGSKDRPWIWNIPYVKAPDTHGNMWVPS
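Compounds were preincubated with Tdp1 (1 nM final) for 15 min at room temperature before substrate (15 nM final) started a 5 min reaction; beads (10 ug/ml final) were then added for 10 min before AlphaScreen detection.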
TGFb inhibitor – qHTS for Inhibitors of TGF-b; HepG2 CAGA-GFP TGF-b/SMAD3 reporter, GFP fluorescence, 18 h; TGF-beta stimulated, 500 pg/mL final; AID 588855, 2011; actives 1.2% (n = 410,000); Potency, µM (series often up to 46.1 µM), without a hit: top-dose activity, negative = inhibition, actives largely listed as inhibitors; also: potency is read from the fitted curve at half-maximal effect; % is scaled to controls: 0 for no effect and ±100 for the full control effect; nearly all actives have a fitted effect of over 65% in size
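Using HEPG2 CAGA-GFP reporter cells at 1000 cells/well, we pinned test compounds, stimulated with recombinant TGF-beta (500 pg/mL final) and measured total well GFP after 18 h.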
TDP1 cell noCPT – qHTS for Inhibitors of human tyrosyl-DNA phosphodiesterase 1 (TDP1): qHTS in cells in absence of CPT. Potency, µM (doses to about 46.2 µM), inactives show at the highest dose activity change, negative = growth inhibition, most hits filed as inhibitors. DT40 Tdp1-/- hTDP1 cells, no CPT, ATP luminescence, 48 h. actives 15% (n = 420,000); also: potency is read from the fitted curve at half-maximal effect; % is scaled to controls: 0 for no effect and ±100 for the full control effect; nearly all actives have a fitted effect of over 55% in size
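Chicken DT40 Tdp1-/- cells complemented with human TDP1, screened without camptothecin (DMSO vehicle only), 400 cells/well. Compounds pin-transferred, cells incubated at 37 °C for at least 48 hr. Growth read as ATP-dependent luminescence (CellTiter-Glo, 30 min at RT).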
IL-1B inflam inh – qHTS for Inhibitors of Inflammasome Signaling: IL-1-beta AlphaLISA Primary Screen; THP-1 LPS/ATP IL-1B secretion, AlphaLISA, 16 h; stronger effect = lower value; activity change, % at 57.5 µM; actives 4.7% (n = 360,000); AID 743279, 2014; in the data active = activity change below about -50%; inconclusive = mostly about -30% to -49%; also: % is scaled to controls: 0 for no effect and ±100 for the full control effect
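THP-1 cells pretreated 1 hr with compounds (up to 57.5 uM final), then stimulated with LPS (250 ng/mL final) plus ATP (1.25 mM final); secreted IL-1B measured by AlphaLISA after 16 hr, decreased signal indicating inhibition.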
Active calls of the source: *; [ ] = dose if it differs, or a comment. In the library only some 18% were active in any assay of this set; here they are far more common. Unless noted, calls follow the shape of the dose curve; as a rule, active = well fitted curve in the direction sought with a large enough effect; inconclusive = small, poorly fitted or top-dose-only effect, or another doubt; inactive = no such curve, though single readings can be large; an effect the other way counts as inactive or inconclusive.

`COc1ccc(S(=O)(=O)CCC(=O)O)cc1` gave TDP1 cell CPT -1.7%, HepG2 tox 1.3%, TDP1 block 0.0%, TGFb inhibitor 15.1%, TDP1 cell noCPT -11.5% and IL-1B inflam inh 20.0.
COC(=O)/C(=C\c1ccc([N+](=O)[O-])o1)NC(=O)c1ccccc1 was read as TDP1 cell CPT 14.1µM*, HepG2 tox 12.6µM*, TDP1 block 1.1%, TGFb inhibitor 11.2µM*, TDP1 cell noCPT 11.2µM* and IL-1B inflam inh 5.5.
Cc1ccc(C(CC(=O)Nc2ccc(F)c(Cl)c2)N2Cc3ccccc3C2=O)cc1 (stereo not drawn) was read as TDP1 cell CPT inconclusive, HepG2 tox -8.9%, TDP1 block -2.8%, TGFb inhibitor 4.2% and TDP1 cell noCPT inconclusive.
`CCCCC[C@H](C)N1C[C@H](COCc2ccccc2)Oc2cc(N3CCC[C@@H]3COC)ccc2S1(=O)=O` gave TDP1 cell CPT inconclusive, TDP1 cell noCPT inconclusive and IL-1B inflam inh 0.0.
`CCCCCCCCN1C(=O)[C@H](CC(=O)NCc2ccccc2)C[C@@]2(C(=O)OC)CC(C)(C)CC=C12` gave TDP1 cell CPT 3.66µM*, TDP1 cell noCPT 5.17µM* and IL-1B inflam inh -25.5.
`CC1(C)CC(=O)C(C(C#Cc2ccccc2)C2=C(O)CC(C)(C)CC2=O)=C(O)C1` gave TDP1 cell CPT 6.51µM*, HepG2 tox -50.3%, TDP1 block -5.8%, TGFb inhibitor inconclusive, TDP1 cell noCPT 9.2µM* and IL-1B inflam inh -99.5*.
Screening CS(=O)(=O)c1ccc(C(=O)OCC#CCSc2nnc(-c3cccc4ccccc34)o2)cc1 returned TDP1 block -0.1%.
CSc1ccc(CCNC(=O)C(C)n2c(C)c3cnn(-c4ccccc4)c(=O)c3c2C)cc1 (stereo not drawn) was read as TDP1 cell CPT 25.9µM*, HepG2 tox -6.4%, TDP1 block 7.6%, TGFb inhibitor -11.3% and TDP1 cell noCPT inconclusive.
Screening CCn1c(O)c(/C=N/N=C2CCCCC2)c2cc(C3=NNC(=O)CC3)ccc21 returned TDP1 cell CPT 8.2µM*, HepG2 tox -3.1%, TDP1 block 3.7%, TGFb inhibitor -0.4%, TDP1 cell noCPT 10.3µM* and IL-1B inflam inh -4.4.
Screening CC#CCN1c2ccccc2[C@]23C[C@@H](C(=O)OC)N(C(=O)c4ccc(Br)cc4)C2=NC(C(=O)OC)=C(C(=O)OC)[C@H]13 returned TDP1 cell CPT 20.6µM*, HepG2 tox 1.6%, TDP1 block 16.1%[12.3 µM], TGFb inhibitor 0.6%, TDP1 cell noCPT 18.4µM* and IL-1B inflam inh -5.9.
Screening CN(C)S(=O)(=O)c1ccc(Cl)c(NC(=O)CN2CCN(c3ccccn3)CC2)c1 returned TDP1 cell CPT inconclusive, HepG2 tox 8.3%, TGFb inhibitor 18.4%, TDP1 cell noCPT 23.1µM* and IL-1B inflam inh 28.3.
`Cc1ccc(Cc2nc(-c3ccccn3)no2)cc1` gave TDP1 cell CPT -11.0%, HepG2 tox -1.2%, TDP1 block 0.0%, TGFb inhibitor -5.7%, TDP1 cell noCPT -13.6% and IL-1B inflam inh -8.3.
For O=C(N=C1c2ccccc2CN1c1ccc(F)c(Cl)c1)c1cccnc1Cl the results were TDP1 block 9.1%.
`COc1cc2c(C(=O)Nc3ccc4c(c3)OCO4)cn(CC(C)C)c(=O)c2cc1OC` gave TDP1 block 7.8%.
For CN(C)c1cc[n+](CC(=O)Nc2ccc(Cl)c([N+](=O)[O-])c2)cc1 the results were TDP1 cell CPT inconclusive, HepG2 tox -9.0%, TGFb inhibitor -5.2%, TDP1 cell noCPT inconclusive and IL-1B inflam inh -7.4.
CC(=O)c1c(C)[nH]c(C(=O)Nc2cccc(C(F)(F)F)c2)c1C was read as TDP1 cell CPT inconclusive, HepG2 tox -21.9%, TGFb inhibitor inconclusive, TDP1 cell noCPT 20.6µM* and IL-1B inflam inh -73.4*.
C#CCCOC(=O)N1C2=NC(C(=O)OC)=C(C(=O)OC)[C@@H]3N(C)c4ccccc4[C@]23C[C@H]1C(=O)OC was read as TDP1 cell CPT -12.4%, HepG2 tox -2.7%, TDP1 block 8.3%[12.3 µM], TGFb inhibitor inconclusive, TDP1 cell noCPT -10.6% and IL-1B inflam inh 3.7.
For Cc1ccc(NS(=O)(=O)c2ccc3c(c2)c(=O)n(C)c(=O)n3C)cc1F the results were TDP1 cell CPT 14.6µM*, HepG2 tox -39.2%, TDP1 block 8.0%, TGFb inhibitor 0.3%, TDP1 cell noCPT 16.4µM* and IL-1B inflam inh inconclusive.
COc1ccc(CC(=O)Nc2ccc(OC)nc2)cc1 was read as TDP1 cell CPT 3.8%, HepG2 tox 5.9%, TDP1 block 5.3%, TGFb inhibitor 4.4%, TDP1 cell noCPT 21.4% and IL-1B inflam inh -0.6.
Screening CN(C)c1cccc(C(=O)NNC(=O)/C=C/c2cccs2)c1 returned TDP1 cell CPT -13.2%, HepG2 tox -17.6%, TDP1 block 4.4%, TGFb inhibitor 7.9%, TDP1 cell noCPT -12.4% and IL-1B inflam inh -27.0.
For CCNc1ccc(C(=O)OCC)cc1NC(=O)c1cccc(N(C)C)c1 the results were TDP1 cell CPT 3.26µM*, HepG2 tox -22.4%, TDP1 block 3.2%, TGFb inhibitor inconclusive, TDP1 cell noCPT 2.59µM* and IL-1B inflam inh 27.6.
`Cc1ccc(C)c(CN2C[C@H](Sc3ccccn3)C[C@H]2C(=O)Nc2ccc3sc(C)nc3c2)c1` gave TDP1 cell CPT 0.3%[9.04 µM] and TDP1 cell noCPT -10.2%.
